Reference: PubChem BioAssay (EPA / NIEHS)
Activity calls are given as the source filed them. The calls were made as follows: active = hit-call score of the fitted dose curve at least 0.9, where 1 is the maximum; inactive = score below 0.9.

Read-out: Forkhead box O3 (FOXO3), FOXO3 (gene 2309)
Test: LTEA_HepaRG_FOXO3: Life Technologies and Expression Analysis (LTEA) Assay for Forkhead box O3 (FOXO3) using HepaRG (AID 2283459)
Conditions: mRNA level, 48 h; actives raise or lower the signal
Method in brief: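 Differentiated human HepaRG cells in serum-free induction medium were exposed in duplicate for 48 h to eight half-log concentrations up to 100 uM in 0.5% DMSO. FOXO3 mRNA was quantified by qRT-PCR, normalized to ACTB, GAPDH and POLR2A, with bidirectional fitting versus DMSO.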

outcome, inactive:
CCCCCCc1ccc(O)cc1O
Nc1nc2ncc(CNc3ccc(C(=O)N[C@@H](CCC(=O)O)C(=O)O)cc3)nc2c(=O)[nH]1
CC(C)CC(C)(O)C#CC(C)(O)CC(C)C (stereo not given)
CCOC(=O)COc1ccc2c(c1)CC(NCC(O)c1cccc(Cl)c1)CC2 (stereo not given)
CC1=CC(=O)CC(C)(C)C1
CC[C@H]1OC(=O)[C@H](C)[C@@H](O[C@H]2C[C@@](C)(OC)[C@@H](O)[C@H](C)O2)[C@H](C)[C@@H](O[C@@H]2O[C@H](C)C[C@H](N(C)C)[C@H]2O)[C@](C)(O)C[C@@H](C)C(=O)[C@H](C)[C@@H](O)[C@]1(C)O
Cc1ccc(C)c(O)c1
CCOCCO
CC(=O)OC[C@H]1O[C@@](COC(C)=O)(O[C@H]2O[C@H](COC(C)=O)[C@@H](OC(C)=O)[C@H](OC(C)=O)[C@H]2OC(C)=O)[C@@H](OC(C)=O)[C@@H]1OC(C)=O

AC50, active:
CCOC(=O)c1ccc(C2CCC(NC[C@H](O)COc3ccc(O)c(NS(C)(=O)=O)c3)CC2)cc1 (stereo not given in full) 8.31 µM
COc1ccc2sc(C(=O)Nc3nnn[nH]3)c(OC(C)C)c2c1 23.6 µM

Read-out: ABC Transporter (ABCB1), ABCB1 (gene 5243)
Test: LTEA_HepaRG_ABCB1: Life Technologies and Expression Analysis (LTEA) Assay for ABC Transporter (ABCB1) using HepaRG (AID 2283460)
Conditions: mRNA level, 48 h; actives raise or lower the signal
Method in brief: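 Differentiated human HepaRG cells, plated 48 h then switched to serum-free induction medium, were exposed in duplicate to eight half-log concentrations up to 100 uM in 0.5% DMSO for 48 h. ABCB1 mRNA was measured by TaqMan qRT-PCR, normalized to ACTB/GAPDH/POLR2A.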

outcome, inactive:
CCCCCCCCO
CC(=O)c1ccc2c(c1)[C@H](NC(=O)c1ccc(F)cc1)[C@@H](O)C(C)(C)O2
CC1(C)C(=O)N(Br)C(=O)N1Br
CCNc1ccccc1
COc1ccc(/C=C/S(=O)(=O)NC(=O)c2ccc(C)cc2Cl)cc1
CC(C)CCO
O=C(O)CCN(C1(C(=O)NO)CCCC1)S(=O)(=O)c1ccc(Oc2ccc(F)cc2)cc1
C=CC(=C)CCC=C(C)C
CC(O)CN(CCN(CC(C)O)CC(C)O)CC(C)O (stereo not given)
O=C(O)CC(O)C(=O)O (stereo not given)
O=C(O)c1cc(N=Nc2ccc(S(=O)(=O)Nc3ccccn3)cc2)ccc1O
C[C@](N)(Cc1ccc(O)c(O)c1)C(=O)O
On1ccccc1=S
Cn1c(=O)c2c(ncn2C)n(C)c1=O
O=C(OC[C@H]1O[C@@H](OC(=O)c2cc(O)c(O)c(OC(=O)c3cc(O)c(O)c(O)c3)c2)[C@H](OC(=O)c2cc(O)c(O)c(OC(=O)c3cc(O)c(O)c(O)c3)c2)[C@@H](OC(=O)c2cc(O)c(O)c(OC(=O)c3cc(O)c(O)c(O)c3)c2)[C@@H]1OC(=O)c1cc(O)c(O)c(OC(=O)c2cc(O)c(O)c(O)c2)c1)c1cc(O)c(O)c(OC(=O)c2cc(O)c(O)c(O)c2)c1
CCCCCCc1ccc(O)cc1O
Nc1nc2ncc(CNc3ccc(C(=O)N[C@@H](CCC(=O)O)C(=O)O)cc3)nc2c(=O)[nH]1
CCOC(=O)COc1ccc2c(c1)CC(NCC(O)c1cccc(Cl)c1)CC2 (stereo not given)
CC1=CC(=O)CC(C)(C)C1
CC[C@H]1OC(=O)[C@H](C)[C@@H](O[C@H]2C[C@@](C)(OC)[C@@H](O)[C@H](C)O2)[C@H](C)[C@@H](O[C@@H]2O[C@H](C)C[C@H](N(C)C)[C@H]2O)[C@](C)(O)C[C@@H](C)C(=O)[C@H](C)[C@@H](O)[C@]1(C)O
CCOC(=O)c1ccc(C2CCC(NC[C@H](O)COc3ccc(O)c(NS(C)(=O)=O)c3)CC2)cc1 (stereo not given in full)
Cc1ccc(C)c(O)c1
COc1ccc2sc(C(=O)Nc3nnn[nH]3)c(OC(C)C)c2c1
CCOCCO
CC(=O)OC[C@H]1O[C@@](COC(C)=O)(O[C@H]2O[C@H](COC(C)=O)[C@@H](OC(C)=O)[C@H](OC(C)=O)[C@H]2OC(C)=O)[C@@H](OC(C)=O)[C@@H]1OC(C)=O

AC50, active:
CCCN(C1CCN(C(=O)C2CCNCC2)CC1)[C@@H]1CCc2ccc(OC)cc2C1 15.2 µM
CCc1cc(SCc2sc(-c3ccc(C(F)(F)F)cc3)nc2CN2CCN(c3ccc(OC)cc3)CC2)ccc1OCC(=O)O 25 µM
CCOc1cccc(-n2cc(C(=O)N3CCN(c4cc(C(=O)O)c5ccccc5c4)CC3)nc2-c2ccc(C)cc2)c1 78.6 µM
CC(C)CC(C)(O)C#CC(C)(O)CC(C)C (stereo not given) 16.7 µM
